Assay results taken from PubChem BioAssay AID1851 (National Center for Advancing Translational Sciences (NCATS), 2009).
The whole screen tested about 16,000 compounds, of which about 2,600 (16%) were called active. About 20% were inconclusive and are not listed. Calls come from the whole dose curve; as a rule, active = well fitted curve in the direction sought with a large enough effect; inconclusive = small, poorly fitted or top-dose-only effect, or effect the other way; inactive = no such curve, though single readings can be large or run the other way. Not all results are given here. Some compounds were tested as several samples or in several runs, with calls that do not always agree.

The compounds below were run against Cytochrome P450 2D6 (Homo sapiens) (UniProt P10635) (assay: Cytochrome panel assay with activity outcomes). Settings: recombinant CYP, pro-luciferin dealkylation, luminescence, p450-cyp2d6; series mostly up to 57.1 µM; activity, negative = inhibition: at the top concentration.
% is set by controls: 0 for no effect and ±100 for the full control effect.

Cytochrome P450 2D6 (Homo sapiens), sequence (P10635 whole entry, looked up): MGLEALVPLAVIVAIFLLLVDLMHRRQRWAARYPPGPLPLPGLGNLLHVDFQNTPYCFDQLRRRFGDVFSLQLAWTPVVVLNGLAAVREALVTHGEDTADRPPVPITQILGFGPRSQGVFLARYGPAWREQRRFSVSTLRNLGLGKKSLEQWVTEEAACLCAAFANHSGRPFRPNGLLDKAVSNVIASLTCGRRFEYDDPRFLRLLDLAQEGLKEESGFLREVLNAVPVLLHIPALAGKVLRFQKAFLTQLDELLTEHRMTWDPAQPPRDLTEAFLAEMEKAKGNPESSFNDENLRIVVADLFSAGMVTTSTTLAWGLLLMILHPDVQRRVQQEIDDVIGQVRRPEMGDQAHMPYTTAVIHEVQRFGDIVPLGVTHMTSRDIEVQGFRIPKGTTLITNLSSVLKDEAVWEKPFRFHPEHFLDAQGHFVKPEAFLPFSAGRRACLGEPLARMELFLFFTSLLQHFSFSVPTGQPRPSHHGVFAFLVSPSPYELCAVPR

| Structure (SMILES) | activity, negative = inhibition | AC50 |
| --- | --- | --- |
| Nc1ncnc2c1ncn2[C@@H]1O[C@@H](C(=O)NC2CC2)[C@H](O)[C@@H]1O | 2.36% (inactive) | – |
| CCOc1ccc2ccccc2c1C(=O)N[C@@H]1C(=O)N2[C@@H]1SC(C)(C)[C@@H]2C(=O)O | 3.09% [at 25.6 µM] (inactive) | – |
| CCNc1ncc2nc(-c3ccc(F)cc3)c(=O)n(-c3ccccc3)c2n1 | – | 0.1 µM (active) |
| O=S(=O)(c1cnccc1N1CCN(CCO)CC1)N1CCCC1 | 10% [at 11.4 µM] (inactive) | – |
| Cc1cnc(CNc2cc(-c3cccnc3)ncn2)cn1 | -6.26% (inactive) | – |
| CCOC(=O)CCCNC(=O)CCCNC(=O)C(c1ccccc1)c1ccccc1 | – | 0.891 µM (active) |
| CC(C)N(CCC(=O)c1ccc2ccccc2c1)Cc1ccccc1 | – | 2 µM (active) and inactive |
| COc1ccc(-n2c(=S)[nH]c3cc(C(=O)NCCCN4CCCC4=O)ccc3c2=O)cc1 | -6.32% (inactive) | – |
| Cc1nc(NC(=O)c2ccccc2)sc1-c1csc(Nc2cccc(Cl)c2)n1 | – | 10 µM (active) |
| C[C@@H]1C[C@H](C)CN(S(=O)(=O)c2cc(Cl)c(Oc3ccc([N+](=O)[O-])cc3Cl)c(Cl)c2)C1 | 2.46% [at 11.4 µM] (inactive) | – |
| Cc1c2c(nc3ccccc13)-c1cccc(=O)n1C2 | -5.55% (inactive) | – |
| Cc1cccc2c1Oc1ccccc1[C@@H]2NC(=O)c1ccc([N+](=O)[O-])cc1 | 13.1% [at 11.4 µM] (inactive) | – |
| CC(=O)c1cccc(NC(=O)CCC2CCCC2)c1 | -17.5% (inactive) | – |
| C#C[C@]1(O)CC[C@@H]2[C@H]3CCc4cc(OC)ccc4[C@@H]3CC[C@@]21C | 0.842% [at 25.6 µM] (inactive) | – |
| FC(F)(F)c1ccccc1-c1nccc(N2CCNCC2)n1 | -1.66% (inactive) | – |
| OCCNc1ncnc2c1ncn2[C@@H]1O[C@@H](CO)[C@H](O)[C@@H]1O | 3.15% [at 11.4 µM] (inactive) | – |
| COc1ccc(-c2cc(C(=O)Nc3cc(OC)c(OC)c(OC)c3)no2)cc1OC | -1.21% (inactive) | – |
| CCCS(=O)(=O)N1CCCC(C(=O)NCCN2CCOCC2)C1 (configuration not stated) | 4.14% (inactive) | – |
| O=c1[nH]c(=S)c2[nH]c(=O)n(-c3ccccc3)c2[nH]1 | 7.71% [at 11.4 µM] (inactive) | – |
| CCOc1ccc(-c2nnc3ccc(SC)nn23)cc1 | -16.4% (inactive) | – |
| C/C(Cn1nc([N+](=O)[O-])cc1C)=N\NC(=O)c1ccc(O)cc1O | 12.2% (inactive) | – |
| COc1ccc(-c2cc(CNC(C)=O)on2)cc1 | 21.2% (inactive) | – |
| CCOc1ccc(Cc2nc(C)c(CC(=O)N3CCOCC3)c(=O)[nH]2)cc1 | -12.7% (inactive) | – |
| Cn1c[n+](C)cc1/C=N/O | -3.03% (inactive) | – |
| CC(C)=CCC/C(C)=C/CO/N=C1/C[C@@H](O)[C@@H](O)[C@@H]2[C@@H]3C(=O)N(Cc4ccccc4)C(=O)[C@H]3CC[C@H]12 | -8.8% [at 11.4 µM] (inactive) | – |
| Cc1cnc(CNc2ccnc(-c3ccccc3Cl)n2)cn1 | -5.09% (inactive) | – |
| COc1ccc2[nH]cc(CCNc3ccnc(-c4ccccc4C)n3)c2c1 | – | 2.51 µM (active) |
